Source: PubChem
In the library only some 2.7% were active in any assay of this set; here they are far more common.
ATG4B inh: blocks human ATG4B protease cleavage of LC3 substrate. Q9Y4P1. ATG4B cleavage of LC3-PLA2, NBD-HPC fluorescence, 1 h. inhibition, % at 8.33 µM. 0.51% of 340,000 active. AID 504462; in the data active means inhibition above about 40%
Target sequence (Q9Y4P1 whole entry, looked up): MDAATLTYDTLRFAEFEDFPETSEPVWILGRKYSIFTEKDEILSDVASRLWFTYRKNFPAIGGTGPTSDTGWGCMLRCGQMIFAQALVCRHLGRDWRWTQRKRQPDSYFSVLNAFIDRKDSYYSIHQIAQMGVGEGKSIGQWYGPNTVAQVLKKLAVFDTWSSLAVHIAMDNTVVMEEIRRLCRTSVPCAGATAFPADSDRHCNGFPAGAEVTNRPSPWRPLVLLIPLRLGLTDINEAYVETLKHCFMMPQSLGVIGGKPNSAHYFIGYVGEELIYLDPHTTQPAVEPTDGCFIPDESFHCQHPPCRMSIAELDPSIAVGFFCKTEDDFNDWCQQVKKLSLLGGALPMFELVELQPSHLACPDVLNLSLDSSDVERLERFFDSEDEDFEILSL
SKN-1 inh: inhibitors of C. elegans SKN-1; C. elegans VP596 Pgst-4::GFP/RFP ratio, acrylamide-induced, 24 h; inhibition, % at 21.8 µM; 0.49% of 360,000 active; AID 624304;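 active means interference check ratio from 0.5 to 1.5 plus GFP to RFP signal ratio inhibition reaching or exceeding a fixed threshold, cut at about 30% in these data, passing the limit was not always enough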
MPTP inh: inhibitors of mitochondrial permeability transition pore | 1.4% of 360,000 active | isolated mouse mitochondria, Ca2+ swelling absorbance, 30 min | inhibition, % at 10 µM;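 active means inhibition of 50% or more, scaled per plate between neutral and stimulator controls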;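 further: 0% = DMSO wells given calcium and 100% = 1 mM EGTA wells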
NRP1-CendR mod: modulators of CendR peptide binding to human neuropilin-1 | AID 602438 | inhibition, % at 25 µM | FAM-RPARPAR peptide binding to NRP-1, fluorescence polarization | 0.85% of 360,000 active | O14786;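 active means inhibition or corrected inhibition above about 18%, plus a signal ratio from 0.5 to 1.5, limit read from the data, passing the limit was not always enough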
CFTR F508del cor: correctors of CFTR F508del function in bronchial epithelial cells; CFBE cells, YFP halide quenching; stimulated with forskolin plus potentiator P3; % fluorescence drop versus neutral controls; activity (quench increase), % at 7.58 µM; 0.36% of 350,000 active; AID 720511;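 active means mean added fluorescence quench of at least 8% versus neutral control, with both replicates also reaching 8%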;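 further: cells transiently co-express mutant CFTR-F508del with the halide-sensitive YFP; corrector assay measuring rescue of mutant channel to the surface after 24 h compound exposure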
ATG4B confirm: ATG4B (human) inhibition, single-dose confirmed; ATG4B protease fluorescent substrate cleavage assay; AID 504757; 92% of 320 active; inhibition, % at 8.33 µM; shares compounds with ATG4B inh; in the data active means inhibition above about 39%
PLA2 ctr: PLA2 (human) inhibition in ATG4B counter-screen. shares compounds with ATG4B inh. purified PLA2, NBD-C6-HPC fluorescence, 45 min. AID 588402. 66% of 1,600 active. inhibition, % at 8.33 µM; in the data active means inhibition above about 50%
* marks the source's active call; other numbers are inactive results; . = no result shown.

SMILES	ATG4B inh	SKN-1 inh	MPTP inh	NRP1-CendR mod	CFTR F508del cor	PLA2 ctr	others
C[C@@H]1CN([C@@H](C)CO)C(=O)Cc2cc(NC(=O)CCN3CCOCC3)ccc2O[C@@H]1CN(C)Cc1ccc(Cl)c(Cl)c1	.	.	.	.	0	.
Cc1ccc(C)c(CSc2nnc(-c3cccs3)n2Cc2ccco2)c1	83*	7	5	-7	.	77*
CCCNC(=O)N1[C@@H](C#N)[C@H](c2ccccc2-c2ccccc2F)[C@@H]1CO	.	.	.	.	3	.
CC(C)C[C@H](NC(=O)c1nc[nH]c1C(=O)N[C@@H](CC(C)C)C(=O)OCc1ccccc1)C(=O)OCc1ccccc1	1	-12	0	-4	3	.
Cn1c(=O)c(Nc2ccc(Cl)cc2)c2c3c(cccc31)C(=O)c1ccccc1-2	-50	.	.	.	3	.
O=C1C(=C(I)I)c2ccccc2-c2ccccc21	61*	-1	-2	20	-4	-11	ATG4B confirm=57*
C[C@@H]1CN([C@@H](C)CO)S(=O)(=O)c2ccc(-c3cccnc3)cc2O[C@H]1CN(C)Cc1ccncc1	.	.	.	.	1	.
COCCNC(=O)/C(C#N)=C/c1c(N2CCN(c3ccccc3)CC2)nc2c(C)cccn2c1=O	40*	12	1	11	0	45	ATG4B confirm=65*
Cc1c(Cl)c([N+](=O)[O-])nn1CCCC(=O)N(Cc1ccccc1)Cc1ccccc1	52*	5	4	-9	1	60*
Cc1ccccc1NC(=O)CN1C(=O)S/C(=C\c2ccc(-c3cc(C(=O)O)ccc3C)o2)C1=O	42*	3	0	-134	-2	21	ATG4B confirm=55*
C[C@@H]1CCCCO[C@@H](CN(C)C(=O)Nc2ccccc2)[C@H](C)CN([C@@H](C)CO)C(=O)c2cc(NC(=O)Nc3ccccc3)ccc2O1	.	.	.	.	0	.
C[C@H](CO)N1C[C@H](C)[C@@H](CN(C)Cc2ccc(C(=O)O)cc2)OCCCC[C@H](C)Oc2ccc(NC(=O)Cc3ccccc3)cc2C1=O	.	.	.	.	-1	.
O=C(NCC[C@@H]1CC[C@@H](NC(=O)C2CCCC2)[C@@H](CO)O1)c1ccc(F)cc1	.	.	.	.	1	.
C[C@H]1CN([C@@H](C)CO)C(=O)CCCn2cc(nn2)CO[C@H]1CN(C)C(=O)Nc1ccc(C(F)(F)F)cc1	.	.	.	.	-1	.
O=C(CSc1nc2sc3c(c2c(=O)n1-c1ccccc1)CCCC3)N/N=C/c1ccc(C(=O)O)cc1	7	7	-1	-33	.	.
N#Cc1sc(C(N)=O)c(-c2ccccc2)c1-c1ccccc1	68*	-2	2	-8	4	66*
COc1ccccc1-n1cnc2c(c1=O)c1nc3ccccc3nc1n2-c1ccc(C)c(C)c1	44*	1	0	-12	5	4
C#CCCC(=O)c1ccccc1/C=[N+](\[O-])c1ccccc1	42*	20	1	-32	-1	62*
O=S1(=O)CCC(NC(=S)SCCOc2ccccc2)C1 (stereo not drawn)	0	7	-2	-2	0	.
CCCCC[C@@H]1C=C(C(=O)O)[C@H](c2ccc3c(c2)OCO3)N1S(=O)(=O)c1ccc(C)cc1	50*	1	1	-6	0	57*
O=C(Nc1ccc2c(c1)[C@@H]1C[C@@H](CC(=O)N3CCCCC3)O[C@@H](CO)[C@@H]1O2)C1CCC1	.	.	.	.	0	.
Cc1ccc2c(c1)/C(=N/OS(=O)(=O)c1ccccc1)CCS2	11	-12	2	3	.	.
Cc1ccccc1N=C1NC(=O)/C(=C/c2cccn2-c2cccc(C(=O)O)c2)S1	43*	.	.	.	0	5	ATG4B confirm=59*
Oc1ccccc1C=NCCN=Cc1ccccc1O	9	-3	-4	1	-3	.
Cc1sc2nc(C3CC3)nc(N3CCN(C(=O)c4ccc(Cl)cc4)CC3)c2c1C	50*	-12	0	6	-1	69*
C[C@@H]1CN([C@H](C)CO)S(=O)(=O)c2ccc(C#C[C@@H](C)O)cc2O[C@@H]1CN(C)C(=O)Nc1ccccc1	.	.	.	.	-1	.
COc1ccc(CN2[C@@H](CO)[C@@H]3c4ccccc4N(C(=O)NC(C)C)C[C@@H]32)cc1	.	.	.	.	-2	.
Cn1cccc1C(=O)NC(=O)COC(=O)c1cc(S(=O)(=O)N2CCCCC2)ccc1Cl	51*	-1	-2	0	0	52*
COc1ccc(C(=O)Nc2cccc(/C=C(\CCC(=O)O)c3nc4ccccc4s3)c2)cc1	59*	6	4	-46	-1	74*
